The values below come from article PMC11006913.

Common to all, as to test: PBM; 200 nM protein, PBS
What all share (conditions): dsDNA, one strand shown

In assay [1] the target is T1, SIX6 (Homo sapiens, UniProt O95475 114-200, L167I).
T1 sequence: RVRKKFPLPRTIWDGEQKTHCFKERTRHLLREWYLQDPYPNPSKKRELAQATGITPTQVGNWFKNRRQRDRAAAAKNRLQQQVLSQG

Assay [2] addresses T2, SIX6 (Homo sapiens, UniProt O95475 114-200, L143V).
T2 sequence: T1 sequence with L30V, I54L

For assay [3], the target named is T3, SIX6 (Homo sapiens, UniProt O95475 114-200, H141N).
T3 sequence: T1 sequence with H28N, I54L

The target in assay [4] is T4, SIX6 (Homo sapiens, UniProt O95475 114-200, T165P).
T4 sequence: T1 sequence with T52P, I54L

The target in assay [5] is T5, SIX6 (Homo sapiens, UniProt O95475 114-200, L167M).
T5 sequence: T1 sequence with I54M

Assay [6] has as its target T6, SIX6 (Homo sapiens, UniProt O95475 114-200, L143M).
T6 sequence: T1 sequence with L30M, I54L

The target in assay [7] is T7, SIX6 (Homo sapiens, UniProt O95475 114-200, L143I).
T7 sequence: T1 sequence with L30I, I54L

For assay [8], the target named is T8, SIX6 (Homo sapiens, UniProt O95475 114-200, T165G).
T8 sequence: T1 sequence with T52G, I54L

Assay [9] addresses T9, SIX6 (Homo sapiens, UniProt O95475 114-200, T139Q).
T9 sequence: T1 sequence with T26Q, I54L

Assay [10] addresses T10, SIX6 (Homo sapiens, UniProt O95475 114-200, T165A).
T10 sequence: T1 sequence with T52A, I54L

Assay [11] concerns the target T11, SIX6 (Homo sapiens, UniProt O95475 114-200, L167V).
T11 sequence: T1 sequence with I54V

The target of assay [12] is T12, SIX6 (Homo sapiens, UniProt O95475 114-200).
T12 sequence: T1 sequence with I54L

Assay [13] concerns the target T13, SIX6 (Homo sapiens, UniProt O95475 114-200, T165I).
T13 sequence: T1 sequence with T52I, I54L

Changes are numbered by the printed parent chain.

Take AACGCGGC: the binding signal with SIX6 [1] is 8.99 upbm affinity estimate (log intensity, higher = more binding, comparable within an allelic series); in the assay with SIX6 [2], 8.99 upbm affinity estimate (log intensity, higher = more binding, comparable within an allelic series); in the assay with SIX6 [3], 8.99 upbm affinity estimate (log intensity, higher = more binding, comparable within an allelic series); in the assay with SIX6 [4], 9.03 upbm affinity estimate (log intensity, higher = more binding, comparable within an allelic series); in the assay with SIX6 [5], 8.95 upbm affinity estimate (log intensity, higher = more binding, comparable within an allelic series); with SIX6 [6], 9.03 upbm affinity estimate (log intensity, higher = more binding, comparable within an allelic series). Moreover, the binding signal in the assay with SIX6 [7] was 8.92 upbm affinity estimate (log intensity, higher = more binding, comparable within an allelic series); with SIX6 [8], 8.8 upbm affinity estimate (log intensity, higher = more binding, comparable within an allelic series); in the assay with SIX6 [9], 8.99 upbm affinity estimate (log intensity, higher = more binding, comparable within an allelic series); with SIX6 [10], 8.84 upbm affinity estimate (log intensity, higher = more binding, comparable within an allelic series); with SIX6 [11], 8.94 upbm affinity estimate (log intensity, higher = more binding, comparable within an allelic series); with SIX6 [12], 8.94 upbm affinity estimate (log intensity, higher = more binding, comparable within an allelic series). Further, the binding signal with SIX6 [13] was 8.96 upbm affinity estimate (log intensity, higher = more binding, comparable within an allelic series).

For CGGCCACC, the binding signal in the assay with SIX6 [1] was 8.7 upbm affinity estimate (log intensity, higher = more binding, comparable within an allelic series); with SIX6 [2], 8.6 upbm affinity estimate (log intensity, higher = more binding, comparable within an allelic series); in the assay with SIX6 [3], 8.63 upbm affinity estimate (log intensity, higher = more binding, comparable within an allelic series); in the assay with SIX6 [4], 8.71 upbm affinity estimate (log intensity, higher = more binding, comparable within an allelic series); with SIX6 [5], 8.67 upbm affinity estimate (log intensity, higher = more binding, comparable within an allelic series); in the assay with SIX6 [6], 8.54 upbm affinity estimate (log intensity, higher = more binding, comparable within an allelic series). The binding signal with SIX6 [7] is 8.75 upbm affinity estimate (log intensity, higher = more binding, comparable within an allelic series); in the assay with SIX6 [8], 8.72 upbm affinity estimate (log intensity, higher = more binding, comparable within an allelic series); with SIX6 [9], 8.67 upbm affinity estimate (log intensity, higher = more binding, comparable within an allelic series); in the assay with SIX6 [10] it was 8.71 upbm affinity estimate (log intensity, higher = more binding, comparable within an allelic series); in the assay with SIX6 [11], 8.66 upbm affinity estimate (log intensity, higher = more binding, comparable within an allelic series); with SIX6 [12] it was 8.55 upbm affinity estimate (log intensity, higher = more binding, comparable within an allelic series). For the same sequence, the binding signal in the assay with SIX6 [13] is 8.64 upbm affinity estimate (log intensity, higher = more binding, comparable within an allelic series).

For AGGGCCCG, the binding signal is 8.98 upbm affinity estimate (log intensity, higher = more binding, comparable within an allelic series) in the assay with SIX6 [1]; 8.79 upbm affinity estimate (log intensity, higher = more binding, comparable within an allelic series) with SIX6 [2]; 8.98 upbm affinity estimate (log intensity, higher = more binding, comparable within an allelic series) with SIX6 [3]; 8.84 upbm affinity estimate (log intensity, higher = more binding, comparable within an allelic series) with SIX6 [4]; 8.98 upbm affinity estimate (log intensity, higher = more binding, comparable within an allelic series) with SIX6 [5]; 8.93 upbm affinity estimate (log intensity, higher = more binding, comparable within an allelic series) with SIX6 [6]. Further, the binding signal with SIX6 [7] was 8.9 upbm affinity estimate (log intensity, higher = more binding, comparable within an allelic series); with SIX6 [8], 8.99 upbm affinity estimate (log intensity, higher = more binding, comparable within an allelic series); with SIX6 [9], 9.07 upbm affinity estimate (log intensity, higher = more binding, comparable within an allelic series); with SIX6 [10] it was 8.92 upbm affinity estimate (log intensity, higher = more binding, comparable within an allelic series); with SIX6 [11] it was 8.93 upbm affinity estimate (log intensity, higher = more binding, comparable within an allelic series); with SIX6 [12], 8.95 upbm affinity estimate (log intensity, higher = more binding, comparable within an allelic series). The binding signal in the assay with SIX6 [13] was 8.9 upbm affinity estimate (log intensity, higher = more binding, comparable within an allelic series).

For AGGGTATC, the binding signal with SIX6 [1] was 11.2 upbm affinity estimate (log intensity, higher = more binding, comparable within an allelic series); in the assay with SIX6 [2] it was 10.2 upbm affinity estimate (log intensity, higher = more binding, comparable within an allelic series); in the assay with SIX6 [3], 11.2 upbm affinity estimate (log intensity, higher = more binding, comparable within an allelic series); in the assay with SIX6 [4], 9.36 upbm affinity estimate (log intensity, higher = more binding, comparable within an allelic series); in the assay with SIX6 [5] it was 10.7 upbm affinity estimate (log intensity, higher = more binding, comparable within an allelic series); with SIX6 [6], 11 upbm affinity estimate (log intensity, higher = more binding, comparable within an allelic series). The binding signal with SIX6 [7] is 10.4 upbm affinity estimate (log intensity, higher = more binding, comparable within an allelic series); in the assay with SIX6 [8], 11.4 upbm affinity estimate (log intensity, higher = more binding, comparable within an allelic series); with SIX6 [9] it was 11.4 upbm affinity estimate (log intensity, higher = more binding, comparable within an allelic series); with SIX6 [10] it was 11.1 upbm affinity estimate (log intensity, higher = more binding, comparable within an allelic series); with SIX6 [11], 10.9 upbm affinity estimate (log intensity, higher = more binding, comparable within an allelic series); with SIX6 [12] it was 11.1 upbm affinity estimate (log intensity, higher = more binding, comparable within an allelic series). Also, the binding signal with SIX6 [13] was 11 upbm affinity estimate (log intensity, higher = more binding, comparable within an allelic series).

In the case of GGTGATAC, the binding signal with SIX6 [1] was 11.3 upbm affinity estimate (log intensity, higher = more binding, comparable within an allelic series); in the assay with SIX6 [2] it was 10.3 upbm affinity estimate (log intensity, higher = more binding, comparable within an allelic series); in the assay with SIX6 [3], 11.3 upbm affinity estimate (log intensity, higher = more binding, comparable within an allelic series); with SIX6 [4], 9.52 upbm affinity estimate (log intensity, higher = more binding, comparable within an allelic series); in the assay with SIX6 [5], 10.6 upbm affinity estimate (log intensity, higher = more binding, comparable within an allelic series); with SIX6 [6], 11 upbm affinity estimate (log intensity, higher = more binding, comparable within an allelic series). Moreover, the binding signal in the assay with SIX6 [7] was 10.4 upbm affinity estimate (log intensity, higher = more binding, comparable within an allelic series); in the assay with SIX6 [8], 11.3 upbm affinity estimate (log intensity, higher = more binding, comparable within an allelic series); with SIX6 [9], 11.4 upbm affinity estimate (log intensity, higher = more binding, comparable within an allelic series); with SIX6 [10], 11.3 upbm affinity estimate (log intensity, higher = more binding, comparable within an allelic series); in the assay with SIX6 [11] it was 11 upbm affinity estimate (log intensity, higher = more binding, comparable within an allelic series); with SIX6 [12], 11 upbm affinity estimate (log intensity, higher = more binding, comparable within an allelic series). Further, the binding signal with SIX6 [13] was 11 upbm affinity estimate (log intensity, higher = more binding, comparable within an allelic series).
